Most compounds without a hit are left out; they make up all but 5.6% or so of the library.
RORgamma inh: qHTS for inhibitors of ROR gamma transcriptional activity. Drosophila S2 Gal4-RORgamma UAS-luciferase reporter, 20 h. Potency, µM (series often up to 53.6 µM), without a hit: at the highest dose activity change, negative = inhibition, most hits filed as inhibitors. Nuclear receptor ROR-gamma (Mus musculus), P51450. 310,000 tested, 5.4% active. AID 2551, 2010; note: potency is the fitted concentration of half-maximal effect; nearly all actives have a fitted effect of over 60% in size
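Read-out: Photinus luciferase luminescence; inhibitors lower reporter signal. Insect Schneider cells with Gal4-ROR gamma fusion under metallothionein promoter, UAS reporter; 700 uM final copper sulfate induction, 20 hr, ambient temperature.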
PKM2 act: qHTS Assay for Activators of Human Muscle isoform 2 Pyruvate Kinase | AID 1631, 2009 | Pyruvate kinase PKM (Homo sapiens), P14618 | 260,000 tested, 0.34% active | purified PKM2, Kinase-Glo ATP luminescence, activation; response scale: 0% is enzyme alone, no compound | Potency, µM (highest dose often 57.5 µM), for the others: at the highest dose activation, hits mostly activators; note: potency is the fitted concentration of half-maximal effect; nearly all actives have a fitted effect of over 55% in size
Target sequence (P14618 whole entry, looked up, canonical isoform): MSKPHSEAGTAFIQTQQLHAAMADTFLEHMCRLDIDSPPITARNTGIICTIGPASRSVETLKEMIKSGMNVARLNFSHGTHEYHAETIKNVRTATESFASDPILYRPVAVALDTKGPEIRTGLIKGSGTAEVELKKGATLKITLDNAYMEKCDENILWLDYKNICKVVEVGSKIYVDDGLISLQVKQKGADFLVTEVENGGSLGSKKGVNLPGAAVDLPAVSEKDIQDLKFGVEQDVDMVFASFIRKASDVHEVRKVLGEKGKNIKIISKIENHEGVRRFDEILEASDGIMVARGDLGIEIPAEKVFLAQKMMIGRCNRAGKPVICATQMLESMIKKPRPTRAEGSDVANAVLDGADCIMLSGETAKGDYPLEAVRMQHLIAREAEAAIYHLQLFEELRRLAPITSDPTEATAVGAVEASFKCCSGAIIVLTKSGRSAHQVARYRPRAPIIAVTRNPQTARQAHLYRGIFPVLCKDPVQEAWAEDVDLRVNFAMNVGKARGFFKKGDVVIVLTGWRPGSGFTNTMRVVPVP
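hPK-M2, >95% pure; 0.1 mM ADP / 0.5 mM PEP final; imidazole pH7.2 buffer w/ 7 mM MgCl2, 50 mM KCl; 1 h RT; Kinase-Glo lum. Intermediate enzyme activity for dual inhibitor/activator qHTS.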
VP16 counter: VP16 counterscreen qHTS for inhibitors of ROR gamma transcriptional activity. AID 2546, 2010. Drosophila S2 Gal4-VP16 UAS-luciferase, luminescence, 20 h. 310,000 tested, 3.5% active. Potency, µM (titrated, usually from 53.6 µM), for inactives: at the top dose activity, negative = inhibition, most hits filed as inhibitors;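 note: Gal4-VP16 expression switched on by copper sulfate through the metallothionein promoter; potency is the fitted concentration of half-maximal effect; nearly all actives have a fitted effect of over 50% in size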
CtBP-E1A inh: qHTS Assay for Inhibitors of the CtBP/E1A Interaction. activity change, % (test concentration not listed). AID 651724, 2012. 340,000 tested, 0.49% active. AlphaScreen GST-E1A/His-CtBP binding, 1536-well; hits give low values. CtBP / adenovirus E1A interaction (AlphaScreen); in the data active = activity change below about -65%; inconclusive = mostly about -30% to -63%
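In 5 uL wells, 23 nL compound meets equimolar GST-E1A and His-CtBP (5X stock 125 nM each) for 2 h, 37 °C. Beads (5X, 50 ug/mL) then 1 h, 37 °C, dark.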
Six1-Eya2 blk: qHTS Assay for Inhibitors of the Six1/Eya2 Interaction; Homeobox protein SIX1 (Homo sapiens) + Protein phosphatase EYA2 (Homo sapiens), …; AlphaScreen GST-Six1/His-Eya2 binding, biochemical; hits give low values; activity change, % (no concentration beside the values); 360,000 tested, 0.56% active; in the data active = activity change below about -65%; inconclusive = mostly about -30% to -63%
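Homogeneous AlphaScreen proximity assay pairing GST-Six1 with His-tagged Eya2 (added as 5X mix: 250 nM and 500 nM) in 50 mM Tris pH 8.0, 300 mM NaCl, 1 mM TCEP. Glutathione donor and nickel acceptor beads; 1 h, 37 °C, dark.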
Active calls of the source: *; [ ] = dose if it differs, or a comment. Unless noted, calls come from the whole dose curve; as a rule, active = well fitted curve in the direction sought with a large enough effect; inconclusive = small, poorly fitted or top-dose-only effect, or another doubt; inactive = no such curve, though single readings can be large; an effect the other way counts as inactive or inconclusive. % is set by controls: 0 for no effect and ±100 for the full control effect.

Screening Nc1ccc(C(=O)Nc2nc3ccccc3s2)cc1 returned RORgamma inh inconclusive, PKM2 act -2%, VP16 counter inconclusive, CtBP-E1A inh -15 and Six1-Eya2 blk 4.
`Cc1cc(C)nc(Nc2n[nH]c(-c3ccccc3Br)n2)n1` gave RORgamma inh 14µM*, PKM2 act -1%, VP16 counter inconclusive, CtBP-E1A inh -2 and Six1-Eya2 blk 8.
COc1cc(CCC(=O)Nc2nccs2)cc(OC)c1OC was read as RORgamma inh -2%, VP16 counter -11%, CtBP-E1A inh -3 and Six1-Eya2 blk 3.
Screening COc1ccc(NCC(=O)Nc2cccc(S(=O)(=O)N3CCCC3)c2)cc1Cl returned CtBP-E1A inh inconclusive and Six1-Eya2 blk -27.
Screening CSc1ccccc1NC(=S)NC1CCCCC1 returned RORgamma inh 3.5µM*, PKM2 act 3%, VP16 counter inconclusive, CtBP-E1A inh -10 and Six1-Eya2 blk -1.
For CC(C)C[C@H](NC(=O)c1nc[nH]c1C(=O)NCCNC(=O)OC(C)(C)C)C(=O)CNCCNC(=O)c1[nH]cnc1C(=O)N[C@@H](C)C(=O)OC(C)(C)C the results were CtBP-E1A inh 21 and Six1-Eya2 blk -4.
For CCC1=NN(C(=O)Cc2ccc(OC)c(OC)c2)C(O)(C(F)(F)F)C1 (stereo not drawn) the results were RORgamma inh 16µM*, PKM2 act 3%, VP16 counter inconclusive, CtBP-E1A inh 5 and Six1-Eya2 blk 12.
For COc1cc2[nH]c(=S)n(C3CCN(Cc4ccccc4)CC3)c(=O)c2cc1OC the results were RORgamma inh inconclusive, PKM2 act 12%, VP16 counter inconclusive, CtBP-E1A inh 3 and Six1-Eya2 blk -7.
`O=[N+]([O-])c1cccc(S(=O)(=O)c2ccc(NCCO)c([N+](=O)[O-])c2)c1` gave RORgamma inh 12%, PKM2 act 16µM*, VP16 counter 4%, CtBP-E1A inh 6 and Six1-Eya2 blk -2.
`COc1cccc(C=C2Cc3ccccc3C2=O)c1` gave CtBP-E1A inh 8 and Six1-Eya2 blk 3.
`CSc1nc(Oc2ccc(F)cc2)c2ccccc2n1` gave RORgamma inh -14%, PKM2 act -3%, VP16 counter -2%, CtBP-E1A inh 9 and Six1-Eya2 blk 22.
For CCC(C(=O)NCCCN1CCN(C)CC1)n1nc(C)n2c(cc3occc32)c1=O (stereo not drawn) the results were RORgamma inh -13%, VP16 counter 3%, CtBP-E1A inh 8 and Six1-Eya2 blk 0.
Screening COc1cc(/C=N/Nc2ncc(C(F)(F)F)cc2Cl)cc(OC)c1OC returned RORgamma inh inconclusive, PKM2 act 0%, VP16 counter 20µM* and Six1-Eya2 blk -1.
Cc1cccc(C(=O)NCC(=O)NNC(=O)c2ccccc2O)c1 was read as CtBP-E1A inh 0 and Six1-Eya2 blk -6.
For Cn1c(=O)c(=O)n(C)c2cc(S(=O)(=O)N3CCCC3C(=O)NCc3cccnc3)ccc21 (stereo not drawn) the results were RORgamma inh 2%, PKM2 act 1%, VP16 counter -3%, CtBP-E1A inh 5 and Six1-Eya2 blk 6.
For O=C(N/N=C\c1cc(Br)cs1)c1ccncc1 the results were RORgamma inh 1.6µM*, PKM2 act 4%, VP16 counter 2.8µM* and Six1-Eya2 blk -12.
`CC(C)(C)NC(=S)N/N=C/c1c(Cl)cccc1Cl` gave RORgamma inh 4.5µM*, PKM2 act -9%, VP16 counter 5µM* and Six1-Eya2 blk -1.
CCOC(=O)c1sc2nc(C)n(N)c(=O)c2c1C was read as RORgamma inh 9%, PKM2 act 3%, VP16 counter 1%, CtBP-E1A inh 3 and Six1-Eya2 blk 5.
CC1(C)SC2C(C(=O)O)N=C(Cc3ccccc3)N2C1C(=O)O (stereo not drawn) was read as CtBP-E1A inh -84* and Six1-Eya2 blk -81*.
Cc1ccc(SCC(=O)OC(C)C(=O)NC2CCCCC2C)c(C)c1 (stereo not drawn) was read as Six1-Eya2 blk 4.
`O=[N+]([O-])c1cc(Cl)cc(/C=N/Nc2nc3ccccc3s2)c1O` gave RORgamma inh 0.89µM*, PKM2 act -10%, VP16 counter 2.2µM* and Six1-Eya2 blk -14.
Screening CCOc1ccc(-c2cc(CCCC(=O)Nc3cc(OC)ccc3OC)no2)cc1 returned RORgamma inh inconclusive, PKM2 act 0%, VP16 counter inconclusive, CtBP-E1A inh -4 and Six1-Eya2 blk -3.
`Cc1ccn2c(NC(=O)c3ccccc3)c(-c3cccs3)nc2c1` gave RORgamma inh -1%, PKM2 act 5%, VP16 counter 7%, CtBP-E1A inh 4 and Six1-Eya2 blk -9.
For N#Cc1cnn(-c2nc3sc4c(c3c(=O)[nH]2)CCCC4)c1N the results were RORgamma inh 2.8µM*, PKM2 act 3%, VP16 counter -14%[0.365 µM], CtBP-E1A inh -6 and Six1-Eya2 blk 1.
`Cc1ccc(NC(=O)CNC2CCCCC2)cc1Cl` gave RORgamma inh -19%, PKM2 act -2%[11.5 µM], VP16 counter 1%, CtBP-E1A inh -9 and Six1-Eya2 blk 3.
For CCNC(=O)CSc1nnc(CN2CCCCCC2=O)n1-c1ccccn1 the results were RORgamma inh 20%, PKM2 act 1%, VP16 counter -4%, CtBP-E1A inh 4 and Six1-Eya2 blk -2.
For CCC(C)n1c(NC(=O)c2ccccc2)c(C#N)c2nc3ccccc3nc21 (stereo not drawn) the results were RORgamma inh 10µM*, PKM2 act 19%, VP16 counter inconclusive, CtBP-E1A inh -16 and Six1-Eya2 blk 59.
`S=C1NC(c2cccs2)=CC(c2ccc(Br)cc2)N1` (stereo not drawn) gave RORgamma inh 3.5µM*, PKM2 act 2%, VP16 counter 4µM*, CtBP-E1A inh 19 and Six1-Eya2 blk 0.
For O=C(Nc1cccc([N+](=O)[O-])c1)c1ccc2ccccc2c1O the results were RORgamma inh -31%, PKM2 act -7%, VP16 counter 2.8µM*, CtBP-E1A inh 4 and Six1-Eya2 blk 4.
CCOc1ccc(NC(=S)NN2C(C)CCCC2C)cc1 (stereo not drawn) was read as RORgamma inh 2.2µM*, PKM2 act 2%, VP16 counter 8.9µM*, CtBP-E1A inh 4 and Six1-Eya2 blk 2.
